{
  "source": "PubChem BioAssay AID743130",
  "about": "(Broad Institute, 2013)",
  "assay": "cell wall integrity pathway activation in yeast – S. cerevisiae reporter strain, C. neoformans project, dry powder, dose response (AID 743130)",
  "details": "S. cerevisiae Rlm1-lacZ reporter, luminescence, 4 h, hits give high values",
  "note": "Several values for one entry are separate records, joined by “and”; a condition that tells them apart may be missing. Equal entries are not always repeated. A number with no mark means an inactive call.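 The calls were made as follows: active = fitted curve rises past 20% activation at a concentration no higher than the top valid tested dose; inactive = activity opposite to the expected signal increase, and the rest.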",
  "data": [
    {"smiles": "Cc1ccccc1OCCn1c(=S)[nH]c2ccccc21", "values": [
      {"measurement": "maximal activation", "setting": "at 35 µM unless noted", "result": "-3.77% [at 1 µM]"}
    ]},
    {"smiles": "Fc1cccc2c1[nH]c(=S)n2CCOc1ccccc1", "values": [
      {"measurement": "maximal activation", "setting": "at 35 µM unless noted", "result": "-3.67% [at 8 µM]"}
    ]},
    {"smiles": "Cc1ccc(OCCn2c(=S)[nH]c3ccccc32)c(C(C)C)c1", "values": [
      {"measurement": "maximal activation", "setting": "at 0.135 µM", "result": 2.35, "unit": "%"},
      {"measurement": "maximal activation", "setting": "at 0.26 µM", "result": 3.69, "unit": "%"}
    ]},
    {"smiles": "S=c1[nH]c2cccc(Cl)c2n1CCOc1ccccc1", "values": [
      {"measurement": "maximal activation", "setting": "at 35 µM unless noted", "result": -2.44, "unit": "%"}
    ]},
    {"smiles": "CCOC(=O)c1c(NC(=O)CN2CCN(C)CC2)sc(C)c1-c1ccc(C)cc1", "values": [
      {"measurement": "maximal activation", "setting": "at 35 µM unless noted", "result": 5.75, "unit": "%"}
    ]},
    {"smiles": "COC(=O)C1=C(C)N(Cc2ccc(F)cc2)C(=S)NC1c1cccc(F)c1", "note": "(stereo unspecified)", "values": [
      {"measurement": "maximal activation", "setting": "at 35 µM unless noted", "result": 3.69, "unit": "%"}
    ]},
    {"smiles": "CCOC(=O)c1c(NC(=O)CNCCN(C)C)sc(C)c1-c1ccccc1", "values": [
      {"measurement": "maximal activation", "setting": "at 35 µM unless noted", "result": "-3% [at 2.1 µM]"}
    ]},
    {"smiles": "Cc1ccc(OCCn2c(SCCO)nc3ccccc32)c(C(C)C)c1", "values": [
      {"measurement": "maximal activation", "setting": "at 35 µM unless noted", "result": "-2.9% [at 2.1 µM]"}
    ]},
    {"smiles": "Cc1ccc2c(c1)[nH]c(=S)n2CCOc1ccccc1", "values": [
      {"measurement": "maximal activation", "setting": "at 35 µM unless noted", "result": 1.98, "unit": "%"}
    ]},
    {"smiles": "CCOC(=O)c1c(-c2ccc(F)cc2)csc1NC(=O)CN1CCN(C)CC1", "values": [
      {"measurement": "maximal activation", "setting": "at 35 µM unless noted", "result": "8.68% [at 16 µM]"}
    ]},
    {"smiles": "COC(=O)C1=C(C)N(Cc2ccc(Br)cc2)C(=S)NC1c1ccc(F)cc1", "note": "(stereo unspecified)", "values": [
      {"measurement": "maximal activation", "setting": "at 35 µM unless noted", "result": "9.62% [at 16 µM]"}
    ]},
    {"smiles": "Fc1ccccc1OCCn1c(=S)[nH]c2ccccc21", "values": [
      {"measurement": "maximal activation", "setting": "at 35 µM unless noted", "result": -3.96, "unit": "%"}
    ]},
    {"smiles": "CCOC(=O)c1c(-c2ccc(C(C)(C)C)cc2)csc1NC(=O)CN1CCN(CC)CC1", "values": [
      {"measurement": "maximal activation", "setting": "at 35 µM unless noted", "result": "2.55% [at 8 µM]"}
    ]},
    {"smiles": "CCOC(=O)c1c(-c2ccc(C(C)(C)C)cc2)csc1NC(=O)CN1CCN(C)CC1", "values": [
      {"measurement": "maximal activation", "setting": "at 35 µM unless noted", "result": "6.67% [at 16 µM]"}
    ]},
    {"smiles": "Cc1ccc(OCCn2c(=S)[nH]c3ccccc32)cc1", "values": [
      {"measurement": "maximal activation", "setting": "at 35 µM unless noted", "result": -4.62, "unit": "%"}
    ]},
    {"smiles": "COC(=O)C1=C(C)N(Cc2ccc(Br)cc2)C(=S)NC1c1ccc(OC)cc1", "note": "(stereo unspecified)", "values": [
      {"measurement": "maximal activation", "setting": "at 35 µM unless noted", "result": "5.5% [at 0.26 µM]"}
    ]},
    {"smiles": "S=c1[nH]c2ccccc2n1CCOc1ccc(Cl)cc1", "values": [
      {"measurement": "maximal activation", "setting": "at 35 µM unless noted", "result": "3.89% [at 8 µM]"}
    ]},
    {"smiles": "c1ccc(OCCn2cnc3ccccc32)cc1", "values": [
      {"measurement": "maximal activation", "setting": "at 35 µM unless noted", "result": "-5.78% [at 1 µM]"}
    ]},
    {"smiles": "CCOC(=O)c1c(-c2ccc(-c3ccccc3)cc2)csc1NC(=O)CNCCN(C)C", "values": [
      {"measurement": "maximal activation", "setting": "at 35 µM unless noted", "result": -12.6, "unit": "%"}
    ]},
    {"smiles": "COC(=O)C1=C(C)N(Cc2ccccc2)C(=S)NC1c1ccc(Br)cc1", "note": "(stereo unspecified)", "values": [
      {"measurement": "maximal activation", "setting": "at 35 µM unless noted", "result": "6.99% [at 8 µM]"}
    ]},
    {"smiles": "S=c1[nH]c2ccccc2n1CCOc1ccccc1", "values": [
      {"measurement": "maximal activation", "setting": "at 35 µM unless noted", "result": "3.85% [at 4.2 µM]"}
    ]},
    {"smiles": "CCOC(=O)c1c(-c2ccc(F)cc2)csc1NC(=O)CN1CCN(CC)CC1", "values": [
      {"measurement": "maximal activation", "setting": "at 35 µM unless noted", "result": "7.91% [at 1 µM]"}
    ]},
    {"smiles": "COC(=O)C1=C(C)N(Cc2ccc(Cl)cc2)C(=S)NC1c1ccc(Br)cc1", "note": "(stereo unspecified)", "values": [
      {"measurement": "maximal activation", "setting": "at 35 µM unless noted", "result": "9% [at 2.1 µM]"}
    ]},
    {"smiles": "O=c1[nH]c2ccccc2n1CCOc1ccccc1", "values": [
      {"measurement": "maximal activation", "setting": "at 35 µM unless noted", "result": "6.24% [at 2.1 µM] and 3.18% [at 2.1 µM]"}
    ]},
    {"smiles": "Cc1ccc(C(C)C)c(OCCn2c(=S)[nH]c3ccccc32)c1", "values": [
      {"measurement": "maximal activation", "setting": "at 35 µM unless noted", "result": "-8.35% [at 0.5 µM]"}
    ]},
    {"smiles": "Cc1ccc(OCCn2cnc3ccccc32)cc1", "values": [
      {"measurement": "maximal activation", "setting": "at 35 µM unless noted", "result": "-5.3% [at 4.2 µM]"}
    ]},
    {"smiles": "Cc1ccc(OCCn2c(C)nc3ccccc32)cc1", "values": [
      {"measurement": "maximal activation", "setting": "at 35 µM unless noted", "result": 1.77, "unit": "%"}
    ]},
    {"smiles": "CCOC(=O)c1c(-c2ccc(OC)cc2)csc1NC(=O)CN(C)CC(=O)N(C)C", "values": [
      {"measurement": "maximal activation", "setting": "at 35 µM unless noted", "result": "-2.31% [at 4.2 µM]"}
    ]},
    {"smiles": "Cc1cccc(OCCn2c(=S)[nH]c3cc(C(F)(F)F)ccc32)c1", "values": [
      {"measurement": "maximal activation", "setting": "at 35 µM unless noted", "result": "-9% [at 16 µM]"}
    ]},
    {"smiles": "CCOc1ccc(OCCn2c(=S)[nH]c3ccccc32)cc1", "values": [
      {"measurement": "maximal activation", "setting": "at 35 µM unless noted", "result": "-9.4% [at 0.26 µM]"}
    ]}
  ]
}
